Over roughly 18,000 sequences, “TetR repression strength (sort-seq, GFP reporter)” has its median near 0.23; the highest 2% begin near 0.68. Shown is part of a subset that was picked to be rich in the highest values.
Target: TetR (class B, Tn10) (UniProt P04483)
Experiment: TetR repression strength (sort-seq, GFP reporter) (relative to tetO2 = 1); higher = stronger repression
Details: E. coli
Method in brief: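 E. coli SIG10-MAX carried a low-copy plasmid library with eight randomized operator positions between a constitutive promoter and sfGFP, with TetR constitutively expressed. Cells grew 5 h at 37 °C in LB with 50 µg/mL chloramphenicol, then 10^6 cells were FACS-sorted into 13 fluorescence bins, each Illumina-sequenced. Repression strength is the top bin index plus one minus the read-weighted mean bin, divided by the wild-type operator value. Three independent transformations; variants with ≥30 reads in all replicates and CV ≤0.5 were averaged.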

TetR (class B, Tn10), sequence (P04483 whole entry): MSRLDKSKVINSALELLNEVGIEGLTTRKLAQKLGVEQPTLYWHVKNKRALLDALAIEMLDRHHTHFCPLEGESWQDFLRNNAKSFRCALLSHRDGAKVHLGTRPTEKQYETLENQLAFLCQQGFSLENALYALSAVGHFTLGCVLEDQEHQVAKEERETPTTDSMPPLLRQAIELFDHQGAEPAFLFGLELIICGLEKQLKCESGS

| Sequence | TetR repression strength |
| --- | --- |
| TCCCGTCAAGTGCCGGAGA | 0.325 |
| TCCCTTTCAGTGTTAGAGA | 0.459 |
| TCCCTTTTAGTGGTGGAGA | 0.212 |
| TCCCTGCCAGTTCATGAGA | 0.0931 |
| TCCCGCTGAGTCGGCGAGA | 0.15 |
| TCCCCGAAAGTGGCCGAGA | 0.0544 |
| TCCCAAGTAGTTGGTGAGA | 0.774 |
| TCCCTTACAGTAGCGGAGA | 0.0543 |
| TCCCACACAGTCGGAGAGA | 0.333 |
| TCCCGATCAGTGCTAGAGA | 0.657 |
| TCCCTACTAGTCCTCGAGA | 1.12 |
| TCCCTTGGAGTATATGAGA | 0.119 |
| TCCCTATGAGTGCTAGAGA | 0.452 |
| TCCCCCTCAGTTTGCGAGA | 0.518 |
| TCCCGTCGAGTGTCAGAGA | 0.263 |
| TCCCGGACAGTGAGAGAGA | 0.246 |
| TCCCGCTGAGTAATGGAGA | 0.218 |
| TCCCACGGAGTCACCGAGA | 0.205 |
| TCCCGGGGAGTGGCTGAGA | 0.301 |
| TCCCGTAAAGTGGTGGAGA | 0.228 |
| TCCCTAACAGTCGGCGAGA | 0.163 |
| TCCCCCAGAGTTAACGAGA | 0.207 |
| TCCCAGCGAGTACGTGAGA | 0.134 |

| Sequence | TetR repression strength |
| --- | --- |
| TCCCTTAAAGTGAAGGAGA | 0.097 |
| TCCCGTTTAGTGTTAGAGA | 0.222 |
| TCCCTATCAGTGTTCGAGA | 0.777 |
| TCCCTGGGAGTTAGAGAGA | 0.832 |
| TCCCGTTCAGTCTCAGAGA | 0.307 |
| TCCCTTCAAGTGCCGGAGA | 1.13 |
| TCCCTCTCAGTGATGGAGA | 0.546 |
| TCCCTTCCAGTCATTGAGA | 0.225 |
| TCCCGCGGAGTCACTGAGA | 0.415 |
| TCCCTACCAGTCGGAGAGA | 0.278 |
| TCCCCTTAAGTCGAGGAGA | 0.157 |
| TCCCGGCCAGTCAAAGAGA | 0.406 |
| TCCCGTAAAGTGTGAGAGA | 0.0929 |
| TCCCTTTTAGTCTATGAGA | 0.858 |
| TCCCCGCTAGTTAAGGAGA | 0.755 |
| TCCCATGCAGTTGGGGAGA | 0.216 |
| TCCCGTCTAGTGTGTGAGA | 0.237 |
| TCCCTATAAGTGAGGGAGA | 0.237 |
| TCCCGCGAAGTTGCTGAGA | 1.1 |
| TCCCTCAGAGTGATAGAGA | 0.342 |
| TCCCAGACAGTGCGAGAGA | 0.219 |
| TCCCGGATAGTGGGTGAGA | 0.0875 |
| TCCCACTGAGTGAGAGAGA | 0.473 |

| Sequence | TetR repression strength |
| --- | --- |
| TCCCTCCGAGTCATCGAGA | 0.264 |
| TCCCTTGGAGTCGGGGAGA | 0.319 |
| TCCCACCAAGTAGGAGAGA | 0.285 |
| TCCCGGCTAGTCACTGAGA | 0.256 |
| TCCCAATCAGTAACGGAGA | 0.802 |
| TCCCGGGGAGTTAATGAGA | 0.944 |
| TCCCGGTGAGTGAAAGAGA | 0.347 |
| TCCCTAACAGTGACAGAGA | 0.559 |
| TCCCTTCAAGTTTGAGAGA | 0.185 |
| TCCCGATAAGTAGCTGAGA | 0.921 |
| TCCCCGTGAGTCTGAGAGA | 0.215 |
| TCCCATATAGTTAGCGAGA | 0.247 |
| TCCCTCAAAGTGTACGAGA | 0.165 |
| TCCCGTTTAGTATTTGAGA | 0.713 |
| TCCCAATCAGTTATCGAGA | 0.468 |
| TCCCTATCAGTGCTGGAGA | 0.86 |
| TCCCAGACAGTCATTGAGA | 0.375 |
| TCCCGCTGAGTGATAGAGA | 0.483 |
| TCCCCCATAGTCGACGAGA | 0.825 |
| TCCCCACAAGTATCCGAGA | 0.296 |
| TCCCTAAGAGTTGGTGAGA | 0.137 |
| TCCCTATAAGTGGCCGAGA | 0.719 |
| TCCCTGGTAGTTAGAGAGA | 0.821 |

| Sequence | TetR repression strength |
| --- | --- |
| TCCCAGTTAGTTGAGGAGA | 0.231 |
| TCCCTCTAAGTGTCCGAGA | 0.512 |
| TCCCGTCGAGTTTGAGAGA | 0.274 |
| TCCCAGGGAGTGGAAGAGA | 0.235 |
| TCCCCAACAGTTAGGGAGA | 0.218 |
| TCCCTGTGAGTCGCGGAGA | 0.327 |
| TCCCAGCTAGTGACCGAGA | 0.694 |
| TCCCGGGGAGTTAGGGAGA | 0.346 |
| TCCCAGCCAGTTTTGGAGA | 0.298 |
| TCCCGTCCAGTGCTTGAGA | 0.915 |
| TCCCTACCAGTCGCGGAGA | 0.967 |
| TCCCATTCAGTCCGCGAGA | 0.259 |
| TCCCCGCAAGTACACGAGA | 0.292 |
| TCCCCGGAAGTAGGCGAGA | 0.186 |
| TCCCTTGTAGTCATGGAGA | 0.687 |
| TCCCGTTAAGTTGCTGAGA | 0.517 |
| TCCCGCTGAGTTAGAGAGA | 0.0464 |
| TCCCGTTCAGTGCTCGAGA | 0.442 |
| TCCCGTTAAGTCTTGGAGA | 0.302 |
| TCCCAAAAAGTGGTGGAGA | 0.203 |
| TCCCCACTAGTGGCGGAGA | 0.514 |
| TCCCTGGTAGTTGCTGAGA | 0.189 |
| TCCCGGTCAGTGGCCGAGA | 0.523 |

| Sequence | TetR repression strength |
| --- | --- |
| TCCCGTACAGTGTTAGAGA | 0.284 |
| TCCCGTTGAGTATATGAGA | 0.229 |
| TCCCCGTGAGTACGTGAGA | 0.226 |
| TCCCACCCAGTATCAGAGA | 0.2 |
| TCCCGACCAGTGCAGGAGA | 0.805 |
| TCCCGTTCAGTGAACGAGA | 0.617 |
| TCCCTAATAGTGATAGAGA | 0.614 |
| TCCCTTGCAGTGACCGAGA | 0.315 |
| TCCCTGGAAGTAATCGAGA | 0.241 |
| TCCCAAGGAGTGGTAGAGA | 1.18 |
| TCCCTATCAGTGTTTGAGA | 0.767 |
| TCCCTATCAGTCCCGGAGA | 0.4 |
| TCCCCGTTAGTTAAGGAGA | 0.149 |
| TCCCTACTAGTAGTAGAGA | 0.389 |
| TCCCAATCAGTTTGAGAGA | 0.144 |
| TCCCACTTAGTTGCTGAGA | 0.19 |
| TCCCGGCTAGTCGTTGAGA | 0.89 |
| TCCCACTTAGTAAGTGAGA | 0.141 |
| TCCCCCTTAGTTGTCGAGA | 0.307 |
| TCCCAACGAGTAATGGAGA | 0.395 |
| TCCCGCGGAGTGTAAGAGA | 0.256 |
| TCCCATGAAGTGTGTGAGA | 0.127 |
| TCCCCTCAAGTTAGCGAGA | 0.742 |

| Sequence | TetR repression strength |
| --- | --- |
| TCCCCTCGAGTGCCGGAGA | 0.442 |
| TCCCCCAAAGTGAAGGAGA | 0.104 |
| TCCCGCTAAGTAAGTGAGA | 0.00864 |
| TCCCCACTAGTACGTGAGA | 0.363 |
| TCCCTTGAAGTCATTGAGA | 1.05 |
| TCCCACGGAGTCGGCGAGA | 0.148 |
| TCCCATTAAGTGAGAGAGA | 0.478 |
| TCCCCTGCAGTTGGAGAGA | 0.159 |
| TCCCTGCAAGTACCTGAGA | 0.308 |
| TCCCTGATAGTTGGCGAGA | 0.317 |
| TCCCCCGCAGTGCATGAGA | 0.385 |
| TCCCGAAGAGTGTTGGAGA | 0.268 |
| TCCCTATCAGTGTGAGAGA | 0.919 |
| TCCCTATCAGTGGAAGAGA | 0.722 |
| TCCCAATCAGTGAGAGAGA | 0.538 |
| TCCCACTGAGTCAGAGAGA | 0.279 |
| TCCCTCCCAGTGATAGAGA | 0.561 |
| TCCCGACTAGTGATAGAGA | 0.632 |
| TCCCCAAGAGTCTTGGAGA | 0.193 |
